Measurements taken from PubChem BioAssay AID504332 (National Center for Advancing Translational Sciences (NCATS), 2011).
The whole screen tested about 350,000 compounds, of which about 31,000 (8.9%) were called active. Another 15% or so got no clear call; they are omitted. Calls follow the shape of the dose curve; as a rule, active = well fitted inhibition curve with a large enough effect; inconclusive = small, poorly fitted or top-dose-only effect; inactive = no such curve, though single readings can be large or run the other way. Many of the other results were omitted from the sample, so actives are more common in it than they were.

molecular target: Histone-lysine N-methyltransferase EHMT2 (Homo sapiens) (UniProt Q96KQ7); test: qHTS Assay for Inhibitors of Histone Lysine Methyltransferase G9a; conditions: G9a H3K9 monomethylation, AlphaScreen, 2 h; series mostly up to 59 µM; activity, negative = inhibition: at the top concentration; also: nearly all actives have a fitted effect of over 75% in size
Sequence (Q96KQ7 913-1193 limits assumed): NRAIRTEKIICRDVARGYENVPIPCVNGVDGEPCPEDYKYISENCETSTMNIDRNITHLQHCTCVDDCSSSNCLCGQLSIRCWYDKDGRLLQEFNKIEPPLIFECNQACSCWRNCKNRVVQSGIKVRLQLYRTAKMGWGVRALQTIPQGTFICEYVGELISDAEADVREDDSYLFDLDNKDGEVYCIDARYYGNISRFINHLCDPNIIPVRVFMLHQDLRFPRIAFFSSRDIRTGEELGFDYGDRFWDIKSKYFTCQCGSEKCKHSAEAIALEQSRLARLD
Summary of the method: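 AlphaScreen read-out: biotin-H3K9 peptide (500 nM) methylation by 20 nM enzyme with 20 uM SAM, 2 h at room temperature after 15 min compound preincubation; anti-monomethyl H3K9 antibody plus donor/acceptor beads, 10 min dark.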
% is scaled to controls: 0 for no effect and ±100 for the full control effect; potency is read from the fitted curve at half-maximal effect.

Row | SMILES | Potency | activity, negative = inhibition
1 | COC(=O)Cn1cc(/C=C/[N+](=O)[O-])c2ccccc21 | 39.8 µM (active) | –
2 | CC(C)(C)C(=O)COC(=O)c1cc(S(=O)(=O)N2CCCCC2)ccc1N1CCOCC1 | – | -0.482% [at 102 µM] (inactive)
3 | COc1cc(CNCCN(C)C)ccc1OCc1c(F)cccc1Cl | – | -50.1% [at 102 µM] (inactive)
4 | COc1ccc(Cc2nnc(NC(=O)c3ccc(OC)cc3OC)s2)cc1 | – | -7.06% [at 0.501 µM] (inactive)
5 | CC(C)c1ccc(NC(=O)COC(=O)c2ccc(CN3CCCC3=O)cc2)cc1 | – | -8.03% [at 12.7 µM] (inactive)
6 | O=C(Cn1ccc2cc(S(=O)(=O)N3CCCC3)ccc21)NCc1ccccc1 | – | 10.8% [at 102 µM] (inactive)
7 | CSc1ccc(CCNC(=O)c2cnn(-c3ccccc3)c2-n2cccc2)cc1 | – | 3.56% (inactive)
8 | O=C(NNc1ccccn1)c1ccc(Cl)nc1 | 3.55 µM (active) | –
9 | Cc1cccc(C)c1-n1ncc(C(=O)NCCCN2CCCCC2)c1C1CCN(C(=O)OC(C)(C)C)CC1 | – | -25% (inactive)
10 | CC(C)N(C(=O)c1ccc(-c2ccccc2F)cc1)C(C)C | – | 46.1% [at 102 µM] (inactive)
11 | CC(Sc1cccc[n+]1[O-])C(=O)Nc1cccc(S(=O)(=O)N2CCOCC2)c1 (stereo not given) | 8.91 µM (active) | –
12 | COc1cccc(NC(=O)c2ccc3nc(CCc4ccccc4)oc3c2)c1 | – | -23.2% (inactive)
13 | Cc1ccc2nc(NC(=O)c3nc(SCc4ccccc4F)ncc3Cl)sc2c1 | – | 9.95% (inactive)
14 | COc1ccc(Cl)cc1NC(=O)c1oc(C)nc1C | – | 10.9% [at 12.7 µM] (inactive)
15 | O=C(CNC(=O)c1ccc(Br)o1)NCC1CCCO1 (stereo not given) | – | 36.6% [at 102 µM] (inactive)
16 | O=C(Nc1ccn(Cc2ccccc2)n1)c1cccc(F)c1 | – | -8.84% [at 102 µM] (inactive)
17 | Cc1ccc(C2CCN(C(=O)c3cnn(-c4ccccc4Cl)c3C3CCN(C(=O)OC(C)(C)C)CC3)C2)cc1 (stereo not given) | – | -43.6% (inactive)
18 | Cc1cc(NC(=O)CSc2nccn2-c2ccc([N+](=O)[O-])cc2)no1 | – | -0.25% [at 102 µM] (inactive)
19 | CN(C)c1ccc(/C=C/C(=O)c2ccc(C(C)(C)C)cc2)cc1[N+](=O)[O-] | 12.6 µM (active) | –
20 | O=C(Cc1ccccc1Cl)N1CCOCC1 | – | 2.49% [at 102 µM] (inactive)
21 | Cc1ccc(OCc2n[nH]c(=S)n2-c2ccc(C)cc2)cc1 | – | 18.9% [at 102 µM] (inactive)
22 | C=CCn1c(SCC(=O)NCc2ccccc2)nnc1-c1cc(Br)ccc1O | 10 µM (active) | –
23 | COC(=O)c1ccc(COC(=O)C2CCN(S(=O)(=O)c3c(Cl)cccc3Cl)CC2)o1 | 35.5 µM (active) | –
24 | Cc1ccc(CC2C(=O)N(c3ccc(F)cc3)C(=O)C2C)cc1 (stereo not given) | – | 2.4% [at 0.501 µM] (inactive)
25 | CCc1noc(C)c1C(=O)Nc1nc2ccc(OC)cc2s1 | – | -2.24% [at 12.7 µM] (inactive)

Row | SMILES | Potency | activity, negative = inhibition
26 | CC(CNC(=O)c1nnc(Cc2cccc(F)c2)o1)c1ccccc1 (stereo not given) | – | -21.9% (inactive)
27 | Cc1cccc(N2C(=O)c3ccc(C(=O)Nc4cccc(C(=O)O)c4)cc3C2=O)c1 | – | -31.2% [at 102 µM] (inactive)
28 | O=C(CCc1nc2sc3c(c2c(=O)[nH]1)CCCC3)NCC(=O)Nc1ccccc1Br | – | -4.82% [at 12.7 µM] (inactive)
29 | C[C@H](NC(=O)c1ccccc1)C(=O)OCC(=O)c1c[nH]c2ccccc12 | – | -6.84% (inactive)
30 | COc1cc(Cl)ccc1Nc1ncc(C(=O)N2CCN(c3ccccc3OC)CC2)c2ccccc12 | – | 15.8% (inactive)
31 | CC(=O)Nc1ccc(S(=O)(=O)NNC(=O)CCc2ccccc2)cc1 | – | -29% [at 12.7 µM] (inactive)
32 | CC(/C=N/NC(=O)c1ccncc1)=C\c1ccco1 | – | 2.74% (inactive)
33 | CCc1ccc(NC(=O)Cn2nnc(C(=O)NCc3ccc4c(c3)OCO4)c2N)cc1 | – | 30.7% [at 102 µM] (inactive)
34 | O=C(COC(=O)CNS(=O)(=O)c1ccc(F)c(F)c1F)NC1CCCC1 | – | -25.7% [at 102 µM] (inactive)
35 | O=C(c1ccco1)N1CCC2(CC1)CCN(c1ncccn1)CC2 | – | 4.8% [at 12.7 µM] (inactive)
36 | CC(C)Cn1c(C2CC(=O)N(c3ccccc3Cl)C2)nc2ccccc21 (stereo not given) | – | -0.0323% (inactive)
37 | CCOC(=O)C1=C(c2ccc(OC)cc2)C(=O)c2ccccc2C1=O | 31.6 µM (active) | –
38 | Cn1c(=O)[nH]c(=O)c2c1nc(N1CCCCCC1)n2CC(=O)c1ccccc1 | – | -6.53% (inactive)
39 | Cc1cc(C)nc(NS(=O)(=O)c2ccc(N/C=C\C(=O)c3cccs3)cc2)n1 | 50.1 µM (active) | –
40 | COc1ccc(Cl)cc1NC(=O)CN(C)C(=O)c1cc(-c2cccs2)nn1-c1ccccc1 | – | 8.22% [at 0.501 µM] (inactive)
41 | COc1ccc(-c2onc(C)c2C)cc1S(=O)(=O)NCCc1ccccc1 | – | 4.98% (inactive)
42 | c1ccc(Nc2n[nH]nc2-c2ccccc2)cc1 | – | 3.87% (inactive)
43 | CCc1cc(-c2n[nH]c(=S)n2CC(C)C)cs1 | 1.78 µM (active) | –
44 | N#Cc1cccc(OC(=O)c2ccc3c(=O)n4c(nc3c2)CCC4)c1 | – | -1.34% [at 0.501 µM] (inactive)
45 | O=C(c1ccc(Br)cc1)N(Cc1cccs1)c1ccc(F)cc1 | – | 65% (inactive)
46 | Cc1ccc(S(=O)(=O)n2nc(C)c(S(=O)(=O)N3CCCCCC3)c2C)cc1 | – | 6.64% (inactive)
47 | CCOCCn1[nH]c2ccccc2c1=O | – | -9.31% [at 2.33 µM] (inactive)
48 | COc1ccc(-n2nc3c(c2NC(=O)c2ccc(N4C(=O)CCC4=O)cc2)CSC3)cc1 | – | 20.2% [at 102 µM] (inactive)
49 | CC(=O)C[C@@H](O)CC(=O)[C@H]1OC(=O)CCCCCCc2ccccc21 | – | 7.19% [at 0.501 µM] (inactive)
50 | Cc1cccc(N=C2NN=C(c3c[nH]c4ccccc34)CS2)c1 | – | -32.2% (inactive)

Row | SMILES | Potency | activity, negative = inhibition
51 | CCOC(=O)c1ccc(-c2ccc(/C=C(\C#N)C(=O)Nc3ccc(C)cc3)o2)cc1 | – | -4.08% (inactive)
52 | CCOCCc1nn2c(=O)cc(COC(=O)CNC(=O)c3ccc(C(C)(C)C)cc3)nc2s1 | – | 27.8% (inactive)
53 | COC(=O)C1=C(C)NC(=S)NC1c1ccc(OCC(=O)N2CC(C)OC(C)C2)c(OC)c1 (stereo not given) | – | -3.57% [at 12.7 µM] (inactive)
54 | O=C(OCc1cc(=O)n2ccsc2n1)C1(c2ccc(Cl)cc2)CC1 | – | 2.61% [at 12.7 µM] (inactive)
55 | CCc1nc2ccc(C(=O)N3CCN(c4cc(Cl)ccc4C)CC3)cc2nc1CC | – | 9.41% (inactive)
56 | COc1ccc(OC)c(NC(=O)Cn2c(=O)n(Cc3ccccc3)c(=O)c3ccccc32)c1 | – | -22.9% (inactive)
57 | COc1cc(F)c(C2=CC(=O)CC(C)(C)C2)cc1F | – | -4.97% [at 0.501 µM] (inactive)
58 | CCc1ccc(N2C(=O)CN(S(=O)(=O)CC)CC2(C)C(=O)NC2CCCCC2)cc1 (stereo not given) | – | 4.02% (inactive)
59 | N#C/C(=C\c1ccccc1C(F)(F)F)C(=O)Nc1ccccc1F | – | 7.49% (inactive)
60 | CCc1nn(CC(=O)NCC(C)c2ccccc2)c(=O)c2cc3occc3n12 (stereo not given) | – | 10.3% (inactive)
61 | CCCC12CN3CC(CCC)(CN(C1)C3c1c[nH]c3ccc(OC)cc13)C2=O (stereo not given) | – | -41.5% (inactive)
62 | CCOc1ccccc1NC(=O)Cn1c(=O)n(-c2cccc(C)c2)c(=O)c2c1c1cc(OC)ccc1n2C | – | 3.71% (inactive)
63 | CCN1C(=O)[C@@H]2[C@@H](c3ccc(-c4ccc(OC)cc4)c(OC)c3)N3CCC[C@@]3(C(=O)OC)[C@@H]2C1=O | – | -8.12% [at 2.33 µM] (inactive)
64 | CCc1ccc(S(=O)(=O)c2nnn3c2nc(N2CCN(CC)CC2)c2sccc23)cc1 | – | -45.5% (inactive)
65 | CCOc1ccc(S(=O)(=O)c2cn(Cc3ccccc3)c3ccc(OCC)cc3c2=O)cc1 | – | 4.03% (inactive)
66 | CNc1ccc(SC#N)cc1 | 44.7 µM (active) | –
67 | COc1ccccc1N1CC(C(=O)Nc2nnc(SCC(=O)NCC3CCCO3)s2)CC1=O (stereo not given) | 31.6 µM (active) | –
68 | COc1ccc(-c2nc3sc(CCNS(=O)(=O)c4ccc(F)c(C)c4)c(C)n3n2)cc1 | – | 8.56% (inactive)
69 | C/C=C(/C)C(=O)OC1Cc2c(ccc3ccc(=O)oc23)OC1(C)C (stereo not given) | – | 25.6% [at 12.7 µM] (inactive)
70 | COc1ccccc1CN1CCN(Cc2cc(OC)c(OC)cc2OC)CC1 | 8.91 µM (active) | –
71 | O=C(O[C@@H]1[C@H](Cc2ccccc2)NS(=O)(=O)[C@H]2C[C@@H]3C=C[C@]12O3)c1ccccc1Br | – | 6.72% [at 0.501 µM] (inactive)
72 | CCOc1ccc(NC(=O)C2CCN(S(=O)(=O)c3cc(-c4noc(C)n4)ccc3C)CC2)cc1 | – | 12.1% (inactive)
73 | CSCCC(NC(=O)c1ccco1)C(=O)Nc1cc(C)ccn1 (stereo not given) | – | -23.1% [at 102 µM] (inactive)
74 | O=C(COc1ccc(Cl)cc1)N(Cc1ccco1)Cc1ccco1 | inactive | –
75 | O=c1onc(-c2cccs2)n1Cc1ccccc1 | – | 1.14% [at 12.7 µM] (inactive)

Row | SMILES | Potency | activity, negative = inhibition
76 | Cc1ccc(-c2nnc3c4ccccc4c(C)nn23)cc1NC(=O)c1cccc(Br)c1 | – | 6.92% (inactive)
77 | COc1ccc(/C=C(\C#N)c2c[nH]c3ccccc23)cc1 | 39.8 µM (active) | –
78 | CCCCNC(=O)c1ccc(-n2c(=S)[nH]c3ccccc3c2=O)cc1 | – | 6.91% [at 102 µM] (inactive)
79 | COC(=O)CN1C(=O)C(C)(C)Oc2ccc(C(=O)Nc3cccc(OC)c3)cc21 | – | 15.9% [at 102 µM] (inactive)
80 | CCOc1ccc2[nH]c3nc(SCC(=O)NC4CCCC4)nnc3c2c1 | – | 12.1% (inactive)
81 | COc1cc(Cl)c(C)cc1NC(=O)CSc1nnc(-c2cccnc2)n1Cc1ccco1 | 39.8 µM (active) | –
82 | CCN(C(=O)CSc1ncn[nH]1)c1cccc2ccccc12 | 22.4 µM (active) | –
83 | Cc1ccccc1CN1CCC(C(=O)Nc2ccc(Oc3cccnc3)cc2)CC1 | – | 0.879% (inactive)
84 | Cn1c(SCC(=O)NC2CCCCC2)nnc1-c1ccc(N)cc1 | – | -1.06% [at 102 µM] (inactive)
85 | COc1ccccc1NC(=O)C1=C(C)Nc2ncnn2C1c1ccc(C)o1 (stereo not given) | – | -42.2% [at 12.7 µM] (inactive)
86 | CN(C)C(CNC(=O)c1ccc(OCc2cn3ccccc3n2)cc1)c1ccco1 (stereo not given) | – | -7.88% (inactive)
87 | CC1(c2nnc(Cc3ccccc3)o2)CC(c2ccccc2F)=NO1 (stereo not given) | – | -2.28% [at 2.33 µM] (inactive)
88 | CCN(CC)S(=O)(=O)c1cc([N+](=O)[O-])ccc1NNC(=O)Nc1ccccc1 | 15.8 µM (active) | –
89 | O=S(=O)(Nc1ccc2nc(N3CCOCC3)sc2c1)c1ccccc1 | 50.1 µM (active) | –
90 | CCc1ccc(NC(=O)Cn2c(=O)n(CCC(=O)NCc3ccc4c(c3)OCO4)c(=O)c3ccccc32)cc1 | – | -1.55% (inactive)
91 | COc1ccc(-c2nc3ccccc3n2CCC(C)C)cc1OC | – | -2.19% [at 102 µM] (inactive)
92 | O=C(CN1CCN(S(=O)(=O)/C=C/c2ccccc2)CC1)Nc1ccc(N2CCOCC2)cc1 | 35.5 µM (active) | –
93 | CC1CCCCC12NC(=O)N(CC(=O)Nc1ccc(S(=O)(=O)Nc3ncccn3)cc1)C2=O (stereo not given) | – | -10.5% [at 12.7 µM] (inactive)
94 | CCOc1ccc(NC(=O)CN(C)C(=O)Cc2sc(C)nc2-c2ccc(F)cc2)cc1OCC | – | -29.9% (inactive)
95 | COCCCNCCOCCOc1ccc(Cl)cc1Br | 10 µM (active) | –
96 | Cn1cccc1C(=O)NNC(=O)COc1ccc(Br)cc1 | – | 4.95% [at 0.501 µM] (inactive)
97 | CCCN(CCC)CCCNC(=O)Cn1ncc2c3ccccc3n(Cc3ccccc3)c2c1=O | – | -10.6% (inactive)
98 | Cc1ccc(C2C3=C(Nc4[nH]n(-c5ccccc5)c(=O)c42)c2ccccc2C3=O)cc1 (stereo not given) | 3.16 µM (active) | –
99 | CCC(C)N(C(=O)CSc1ncnc2c1cnn2-c1ccccc1)C1CCS(=O)(=O)C1 (stereo not given) | – | 17.2% [at 2.33 µM] (inactive)
100 | COC(=O)c1cc(-c2cccs2)nc2ccccc12 | – | 17% [at 2.33 µM] (inactive)
